# High-throughput results (PubChem)
# Compounds with a hit are over-represented: about 3.9% of the library has one in this group of screens.
# HTT prom inh: inhibitors of huntingtin promoter activity; HEK293 HTT promoter firefly luciferase reporter, 24 h; Potency, µM (doses to about 57.5 µM), inactives show at the highest dose activity change, negative = inhibition, usual class: inhibitors; 48,000 tested, 0.93% active; AID 1508623; also: potency is read from the fitted curve at half-maximal effect; nearly all actives have a fitted effect of over 50% in size
#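 HEK293 cells carrying firefly luciferase reporters were seeded at 2,500 per well in Opti-MEM and cultured for 24 h. They were then treated with compounds at up to 57.5 uM final for 24 h at 37 degrees C before Dual-Glo luminescence readout.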
# HTT-AS act: activators of huntingtin-antisense promoter activity; HEK293 HTT-AS promoter firefly luciferase reporter, 24 h; response scale: percent change from vehicle, -100% = no light; Potency, µM (series often up to 57.5 µM), for the others: at the top dose activity change, positive = activation, most hits filed as activators; 48,000 tested, 0.24% active; also: potency is read from the fitted curve at half-maximal effect; nearly all actives have a fitted effect of over 55% in size
#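 Firefly luciferase readout (Dual-Glo, 10 min RT) after 24 h, 37 °C compound exposure (final up to 57.5 uM) of HEK293 reporter cells cultured 24 h beforehand; PTC124 at 50 uM final as control inhibitor; activity scaled vehicle 0%, zero RLU -100%.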
# p53null 39C kill: p53 null cell cytotoxicity, nonpermissive temperature; H1299 p53-null (neo) cells, 39C, ATPlite viability, 24 h; Potency, µM (titrated, usually from 46.1 µM), for inactives: top-dose activity, negative = cell killing, most hits filed as cytotoxic; 55,000 tested, 0.97% active;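 also: potency is read from the fitted curve at half-maximal effect; 0% = DMSO only and -100% = full killing by 100 µM tamoxifen; nearly all actives have a fitted effect of over 50% in size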
#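 Cells seeded at 600/well, 37C overnight. Compound added (up to 46 uM), plates shifted to 39C for 24 hr. ATPlite added, luminescence read after 20 min at room temperature.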
# GPR32 ag: activates human resolvin D1 receptor GPR32; O75388; CHO-K1 GPR32 beta-arrestin PathHunter luminescence, 90 min; zero percent set by DMSO-only wells; activation, % at 76.9 µM; 48,000 tested, 2.5% active;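 active = activation of at least 60% and not above a set upper limit, about 1 call in 100 departs from these limits; inconclusive = activation of 40% to 60%, or above that upper limit; inactive = activation under 40%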; also: 0% is about no effect
# Target sequence (O75388 whole entry, looked up): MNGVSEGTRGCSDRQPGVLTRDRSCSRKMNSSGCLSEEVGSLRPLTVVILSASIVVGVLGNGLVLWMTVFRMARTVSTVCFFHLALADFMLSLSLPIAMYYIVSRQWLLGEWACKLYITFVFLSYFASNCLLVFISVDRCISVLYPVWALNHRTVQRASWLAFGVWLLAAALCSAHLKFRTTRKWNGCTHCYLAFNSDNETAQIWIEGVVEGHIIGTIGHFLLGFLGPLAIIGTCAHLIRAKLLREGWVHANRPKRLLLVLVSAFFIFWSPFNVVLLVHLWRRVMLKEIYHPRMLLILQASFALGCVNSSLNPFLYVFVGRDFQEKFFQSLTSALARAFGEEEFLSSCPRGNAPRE
#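 CHO-K1 cells stably expressing ProLink-tagged GPR32 and Enzyme Activator-tagged beta-arrestin were seeded at 2,500 cells/well overnight, exposed to compounds for 90 min at 37 °C, then read by beta-Gal complementation chemiluminescence after 1 h detection reagent.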
# p53null 32C kill: selectivity test: cytotoxicity in p53 null cells, permissive temperature. 55,000 tested, 0.62% active. AID 903. Potency, µM (top dose mostly 46.1 µM), for inactives: top-dose activity change, negative = cytotoxicity, usual class: cytotoxic. H1299-neo p53 null cells, ATP luminescence, 24 h, 32C;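 also: potency is read from the fitted curve at half-maximal effect; 0% = DMSO only and -100% = full killing by 100 µM tamoxifen; nearly all actives have a fitted effect of over 55% in size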
#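 Cytotoxicity: H1299-neo (no p53), 32C, 24 h treatment. Concentrations up to 46 uM. Readout cellular ATP, luminescence. Normalization to DMSO basal and tamoxifen 100 uM maximal kill.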
# An asterisk follows results filed as active; ? = inconclusive; . = no result shown; [ ] = remark or other dose. Unless noted, calls follow the shape of the dose curve; as a rule, active = well fitted curve in the direction sought with a large enough effect; inconclusive = small, poorly fitted or top-dose-only effect, or another doubt; inactive = no such curve, though single readings can be large; an effect the other way counts as inactive or inconclusive.
SMILES,HTT prom inh,HTT-AS act,p53null 39C kill,GPR32 ag,p53null 32C kill
O=C(Nc1ccc(-c2cn3cccnc3n2)cc1)c1cc(Br)ccc1Cl,-2%,-16%,-17%,83*,-2%
Cc1cccc(N2CCN(c3ncnc4onc(C)c34)CC2C)c1 (configuration not stated),13µM*,-93%,?,?,?
CNC(=O)c1cnn(-c2nc(N)c3ncn([C@@H]4O[C@H](CO)[C@@H](O)[C@H]4O)c3n2)c1,-7%,-13%,.,-2,.
CCc1cc2c(cc1N1CCC(N3CCOCC3)CC1)C(C)(C)c1[nH]c3cc(C#N)ccc3c1C2=O,4%,1%,.,.,.
c1cc(N[C@@H]2CCNC2)nc(-c2cnc3ccc(-c4cn[nH]c4)cn23)c1,?,-33%,.,.,.
COc1ccc(C2=N[C@H](c3ccc(Cl)cc3)[C@H](c3ccc(Cl)cc3)N2C(=O)N2CCNC(=O)C2)c(OC(C)C)c1,-11%,-17%,.,.,.
COc1cccc(NC(CNS(=O)(=O)c2ccc(C)cc2)c2ccccc2)c1 (configuration not stated),?,-22%,?,31,?
O=C(COc1ccc(Cl)cc1)NCCc1csc(-c2ccc(F)cc2)n1,?,-23%,?,109*,-4%
COc1c(OCCCN2CCOCC2)ccc2c3n(c(=NC(=O)c4cnc(N)nc4)nc12)CCN3,?,-41%[25.1 µM],.,.,.
COc1ccc(-c2nc3ccccc3o2)cc1NC(=O)COc1ccc(C)c(C)c1,23%,?,12%,3,10%
CCCc1cc(=O)[nH]c(Nc2cccc(Cl)c2Cl)n1,.,.,-16%,87*,-6%
COc1cccc(-c2oc3ccc(C)cc3c(=O)c2O)c1,52%,?,22µM*,-5,?
Nc1c(C(=O)Nc2ccccc2F)sc2nc3c(cc12)CCCCCC3,8%,30%,-7%,72*,1%
C1Cc2[nH]nc(-c3nn[nH]n3)c2C1,1%,-15%,.,.,.
CC(C)c1ccc(Nc2cc(C(=O)NCCc3ccccc3)c3ccccc3n2)cc1,-7%,-18%,-15%,85*,-3%
O=C(COc1ccccc1)Nc1cccc(-c2cn3cccnc3n2)c1,-1%,15%,9%,17,-19%
COc1ccc(-c2noc(N3CCC(C(=O)N4CCN(c5cccc(OC)c5)CC4)CC3)n2)cc1,2.2µM*,-84%,?,1,9%
CC(C)OC(=O)c1cc(C(=O)OC(C)C)cc([N+](=O)[O-])c1,3%[116 µM],-7%[116 µM],.,8,.
O=C(NCC(c1cccs1)S(=O)(=O)c1cccs1)c1ccc(F)c(F)c1 (configuration not stated),-13%,-18%,16%,95*,-1%
CCCOc1cccc(C(=O)Nc2ccc(-c3cc4ccccc4oc3=O)c(C)c2)c1,?,-7%[11.5 µM],9%,-8,6%
Cc1ccc2nc(NS(=O)(=O)c3ccc(Cl)cc3)c(Nc3ccc(C(=O)O)cc3)nc2c1,1%,0%,-23%,83*,-14%
COc1ccccc1S(=O)(=O)Cc1ccc(C(=O)NCc2ccc(Cl)cc2)o1,?,-28%,-3%,98*,-3%
Cc1cccc(C(=O)Nc2cc3nn(-c4ccc(C(C)C)cc4)nc3cc2C)c1,10%,0%,-13%,102*,-16%
O=C(N[C@@H](c1ccccc1)[C@@H]1CCCCN1)c1cccc(C(F)(F)F)c1Cl,?,-45%,.,.,.
CCCc1cc(=O)[nH]c(Nc2cc(C)cc(C)c2)n1,.,.,25%,6,-8%
Cc1ccc(Cl)cc1NS(=O)(=O)c1ccc2c(c1)NC(=O)CCS2,-13%,-27%,-18%,94*,-15%
CCOc1ccc(C2=C(C(=O)CC)Sc3nncn3N2C(=O)CC)cc1,?,2%,?,-37,13µM*
COc1cccc(-c2noc(-c3cc4ccccc4oc3=O)n2)c1OC,30%,29%,-7%,7,-29%
COc1ccc(CNC(=O)Nc2ccc3c(c2)N(C)C(=O)c2ccccc2S3)cc1OC,?,-29%,-9%,-9,-7%
